DNA Pol III inh: DNA polymerase III holoenzyme inhibition. reconstituted DNA polymerase III holoenzyme replication, biochemical. Potency, µM (top dose mostly 57.1 µM). actives 0.25% (n = 71,000). AID 603
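Reconstituted *E. coli* holoenzyme (0.35 nM Pol III, 1 nM beta, 154 nM SSB, 2 nM primase) was preincubated with compound for 15 min at RT. Synthesis on 1.4 nM ssM13Gori ran 35 min, then was stopped with PicoGreen/EDTA and read as dsDNA fluorescence.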
p53ts 39C kill: cytotoxicity in p53ts cells at nonpermissive temperature. AID 902. actives 1.5% (n = 130,000). Potency, µM (top dose mostly 46.1 µM), actives largely listed as cytotoxic. H1299-p53A138V viability at 39C, ATP luminescence, 24 h; note: nearly all actives have a fitted effect of over 55% in size
Tau fil binding: binds recombinant human tau filaments; P10636; Potency, µM (doses to about 57.1 µM); actives 2% (n = 71,000); recombinant tau filaments, thioflavin S fluorescence, 15 h; filaments grown with octadecylsulfate alongside compound;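 note: actives lower thioflavin S fluorescence by blocking filaments or displacing dye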
Target sequence (P10636 whole entry, looked up): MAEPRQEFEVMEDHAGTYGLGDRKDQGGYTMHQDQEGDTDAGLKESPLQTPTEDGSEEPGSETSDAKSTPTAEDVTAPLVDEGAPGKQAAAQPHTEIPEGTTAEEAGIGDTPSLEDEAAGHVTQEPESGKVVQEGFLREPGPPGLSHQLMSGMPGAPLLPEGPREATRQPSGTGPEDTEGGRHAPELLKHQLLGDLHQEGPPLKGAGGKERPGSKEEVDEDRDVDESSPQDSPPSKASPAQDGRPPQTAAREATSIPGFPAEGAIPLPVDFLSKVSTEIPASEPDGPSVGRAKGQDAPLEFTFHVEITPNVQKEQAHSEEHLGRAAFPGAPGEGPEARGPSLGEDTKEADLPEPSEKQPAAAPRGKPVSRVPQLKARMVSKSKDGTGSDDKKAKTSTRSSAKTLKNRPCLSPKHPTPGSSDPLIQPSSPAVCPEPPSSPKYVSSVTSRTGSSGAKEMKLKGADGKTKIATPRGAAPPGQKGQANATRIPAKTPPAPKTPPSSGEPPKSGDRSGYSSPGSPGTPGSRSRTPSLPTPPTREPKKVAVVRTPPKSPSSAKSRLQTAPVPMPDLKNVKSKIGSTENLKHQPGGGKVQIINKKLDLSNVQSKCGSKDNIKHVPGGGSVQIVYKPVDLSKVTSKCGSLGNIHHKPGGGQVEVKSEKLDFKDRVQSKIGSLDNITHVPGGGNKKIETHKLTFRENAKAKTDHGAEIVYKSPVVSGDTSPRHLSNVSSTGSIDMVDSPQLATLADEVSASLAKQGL
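Recombinant tau protein (human, 1 uM final) plus 30 uM ODS in HEPES pH 7.4 with NaCl, DTT and thioflavine S. Compound present from the start; fluorescence at 510 nm after 15 h, 37 C.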
YjeE inh: YjeE (TsaE) inhibition, E. coli. Potency, µM. purified YjeE enzyme, qHTS inhibition assay. actives 0.05% (n = 71,000)
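Purified YjeE (10 uM) with BODIPY Texas Red-labeled ADP probe (2 uM); compounds pin-transferred, 15 min at room temperature. Binding inhibition read as decreased fluorescence polarization; ADP titration as control.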
p53ts 32C kill: p53ts cell cytotoxicity, permissive temperature; H1299-p53A138V at 32C, ATP luminescence viability, 24 h; Potency, µM (doses to about 46.1 µM), hits mostly cytotoxic; actives 0.93% (n = 130,000); AID 924; note: nearly all actives have a fitted effect of over 55% in size
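Cells: H1299 p53ts (A138V), 600/well, pre-incubated 16–30 h at 37C. Cpd up to 46 uM, 24 h, 32C. Readout: ATPlite luminescence, 20 min RT. Normalization: DMSO vs tamoxifen 100 uM. AC50 by Hill equation.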
ERK AVP block: inhibitors of vasopressin-stimulated ERK signaling pathway; actives 0.99% (n = 72,000); HEK293-V1b, vasopressin-stimulated pERK AlphaScreen; AID 995; Potency, µM (series often up to 57.5 µM), usual class: inhibitors; note: nearly all actives have a fitted effect of over 55% in size
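qHTS, compounds titrated on V1b-expressing HEK293 cells. Preincubation 30 min at 37C, vasopressin 25 nM for 5 min, lysis 10 min, bead incubation 5 hr at room temperature.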
Of the large screens only hits and unclear results are named; the others gave an inactive call; ! = not confirmed by another sample. In the library only some 3.2% were active in any assay of this set; here they are far more common. Calls come from the whole dose curve; as a rule, active = well fitted curve in the direction sought with a large enough effect; inconclusive = small, poorly fitted or top-dose-only effect, or another doubt; inactive = no such curve, though single readings can be large; an effect the other way counts as inactive or inconclusive.

COc1ccc(S(=O)(=O)N2c3ccc(Cl)cc3[C@](O)(c3ccccc3Cl)[C@@H]2C(=O)N2CCC[C@H]2C(N)=O)cc1OC	ERK AVP block 3.98µM (no result: DNA Pol III inh, Tau fil binding, YjeE inh)
COc1cccc(-c2cc(NCc3ccccc3)ncn2)c1	p53ts 39C kill inconclusive, p53ts 32C kill inconclusive, ERK AVP block 5.01µM
O=C(c1cc2ccccc2o1)N1CCN(c2ccccc2Cl)CC1	none
Cc1ccccc1-c1ncnn1-c1sc2c(c1C#N)CCCCC2	p53ts 39C kill 13µM, p53ts 32C kill inconclusive (no result: DNA Pol III inh, Tau fil binding, YjeE inh, ERK AVP block)
Cc1ccc(Nc2nc(N3CCOCC3)c3ccccc3n2)cc1	Tau fil binding inconclusive, ERK AVP block inconclusive
O=S(=O)(O)c1ccc2c(N=Nc3c(O)ccc4ccccc34)cccc2c1	Tau fil binding 3.16µM
Cc1nc(NCc2ccco2)c2oc3ccccc3c2n1	ERK AVP block 25.1µM
CCCCCCCCCCCCC/C=C\[C@@H](O)[C@@H](N)CO	p53ts 39C kill inconclusive, Tau fil binding 31.6µM
OC(CNCc1ccco1)Cn1c2ccccc2c2ccccc21 (stereo not given)	p53ts 39C kill 13µM, p53ts 32C kill inconclusive, ERK AVP block inconclusive
N#Cc1c(-n2ncnc2-c2ccc(F)cc2)sc2c1CCCCC2	p53ts 39C kill 13µM, p53ts 32C kill 13µM (no result: DNA Pol III inh, Tau fil binding, YjeE inh, ERK AVP block)
Cc1ccc(N=Nc2c(O)c(S(=O)(=O)O)cc3cc(S(=O)(=O)O)ccc23)c(C)c1	none
COc1ccc(-c2nc3ccccc3s2)cc1NC(=O)c1ccc(F)cc1	p53ts 39C kill 12.6µM (no result: DNA Pol III inh, Tau fil binding, YjeE inh, ERK AVP block)
CCOc1ccc(NC(=O)c2nn(C)c3c2COc2ccccc2-3)cc1	none (no result: DNA Pol III inh, Tau fil binding, YjeE inh, ERK AVP block)
Cc1ccc(Cl)cc1N1CCN(CCCNC(=O)C2COc3ccccc3C2)CC1 (stereo not given)	p53ts 39C kill inconclusive (no result: DNA Pol III inh, Tau fil binding, YjeE inh, ERK AVP block)
COc1ccc(Cl)cc1NC(=O)C1CSC(c2ccncc2)=N1 (stereo not given)	ERK AVP block 16µM
COc1cc(OC)cc(C(=O)Nc2cc(-c3nc4ccccc4s3)ccc2OC)c1	none (no result: DNA Pol III inh, Tau fil binding, YjeE inh, ERK AVP block)
O=S(=O)(NCc1cccc(Br)c1)c1ccc(-c2cc(C(F)(F)F)on2)s1	none (no result: DNA Pol III inh, Tau fil binding, YjeE inh, ERK AVP block)
CC(C)c1cccc2c([Si](C)(C)C)c3c(nc12)-c1cccc(=O)n1C3	p53ts 39C kill inconclusive, p53ts 32C kill inconclusive
O=C(NC(=S)N(CCc1ccccc1)CCc1ccccc1)c1ccco1	p53ts 39C kill 11.2µM (no result: DNA Pol III inh, Tau fil binding, YjeE inh, ERK AVP block)
Oc1c(Br)cc(Br)c2cccnc12	p53ts 39C kill 7.9µM, p53ts 32C kill inconclusive (no result: DNA Pol III inh, Tau fil binding, YjeE inh)
CN(C)CCOc1nc(-c2ccccc2)nc2c1oc1ccccc12	DNA Pol III inh 25.1µM
CCC(=O)N1CCN(c2ccc(NC(=O)c3cc4ccccc4o3)cc2Cl)CC1	p53ts 39C kill inconclusive, p53ts 32C kill inconclusive, ERK AVP block 31.6µM
O=C(Nc1ccc(N2CCN(C(=O)c3ccco3)CC2)c(Cl)c1)c1cc2ccccc2o1	p53ts 39C kill inconclusive, p53ts 32C kill 12.6µM, ERK AVP block 7.94µM
COc1ccc(C(=O)n2nc(-c3ccco3)nc2NCc2cccs2)cc1	none (no result: DNA Pol III inh, Tau fil binding, YjeE inh, ERK AVP block)
COc1ccc(Oc2ncc3nc(-c4ccccc4)c(=O)n(Cc4cccs4)c3n2)cc1	Tau fil binding inconclusive
CCS(=O)(=O)c1ccccc1C(=O)Nc1ccc(-c2nc3ccccc3s2)cc1	none (no result: DNA Pol III inh, Tau fil binding, YjeE inh, ERK AVP block)
Cc1ccc2cccnc2c1	none
COc1cccc(CN2C(=O)N(c3ccc(C)cc3)C(=O)C2CC(=O)Nc2cc(OC)cc(OC)c2)c1 (stereo not given)	none (no result: DNA Pol III inh, Tau fil binding, YjeE inh, ERK AVP block)
CCN(c1ccccc1)S(=O)(=O)c1ccc2[nH]cc(C(=O)NCc3ccc(C)cc3)c(=O)c2c1	none (no result: DNA Pol III inh, Tau fil binding, YjeE inh, ERK AVP block)
O=C(O)c1ccc(NS(=O)(=O)c2cccc3ccccc23)cc1	none (no result: DNA Pol III inh, Tau fil binding, YjeE inh, ERK AVP block)
C=CCN1C(=O)CSC1=Nc1cccc(O)c1	ERK AVP block inconclusive
Cc1ccccc1-c1nc(CNC(=O)NC2CCCCC2)c(C)o1	none (no result: DNA Pol III inh, Tau fil binding, YjeE inh, ERK AVP block)
CC(C(=O)NCc1cccc(Br)c1)n1ncn2cccc2c1=O (stereo not given)	p53ts 39C kill 12.6µM, p53ts 32C kill inconclusive (no result: DNA Pol III inh, Tau fil binding, YjeE inh, ERK AVP block)
COc1cccc(Cn2c(=O)c(-c3cccc(Cl)c3)nc3cncnc32)c1	Tau fil binding 20µM
O=C(NC1CCCC1)c1ccc(CSc2nc3ccncc3n2Cc2cccc(F)c2)cc1	none (no result: DNA Pol III inh, Tau fil binding, YjeE inh, ERK AVP block)

From PubChem BioAssay
